Compound activity from PubChem.
aSyn 5UTR inh: 5' untranslated region of α-synuclein, MLPCN primary screen; alpha-synuclein 5'UTR reporter, inhibitor activity; inhibition, % (tested at 7.5 µM); 300,000 compounds, 0.82% hits; AID 1813; in the data active = inhibition above about 60%;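 also: H4 neuroglioblastoma cells stably carrying SNCA 5'UTR luciferase fusion; 0% = DMSO wells and 100% = positive control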
APP 5UTR inh: APP translation inhibition; SH-SY5Y APP 5'UTR-luciferase reporter, luminescence; inhibition, % at 2 µM; 190,000 compounds, 0.82% hits; AID 1285;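 active = inhibition above a set limit, derived from the sample mean plus 3 SD, cut at about 45% in these data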
BaF3 tox: parental Ba/F3 viability inhibition as JAK2V617F counter-screen; inhibition, % at 5.6 µM; 220,000 compounds, 1.1% hits; CellTiter-Glo ATP luminescence;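 active = inhibition above a per-campaign cutoff, the mean inhibition of all tested compounds plus 3 SD, cut at about 27% in these data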;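 also: 0% = DMSO wells and 100% = JAK Inhibitor I control wells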
KLF5 inhibitor: kruppel-like factor 5 inhibition | AID 1700 | DLD-1 KLF5 promoter-luciferase reporter, luminescence | 290,000 compounds, 0.23% hits | inhibition, % at 5 µM;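 active = inhibition above a per-plate limit of that plate's mean compound inhibition plus 3 SD, cut at about 60% in these data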;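 also: 0% = DMSO wells and 100% = LY294002 at 200 µM; higher means less KLF5 promoter-driven luciferase light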
IEC-6 cytotox: kills IEC-6 intestinal cells in KLF5 counter-screen | inhibition, % at 5 µM | IEC-6 cytotoxicity, luminescence viability | AID 1825 | 290,000 compounds, 0.78% hits; in the data active = inhibition above about 22%;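 also: 0% = plate median of test compound wells and 100% = cytotoxic reference compound wells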
Ba/F3 V617F tox: lowers viability of Ba/F3 cells expressing EpoR and JAK2V617F; ATP luminescence; inhibition, % at 5.6 µM; 220,000 compounds, 1.1% hits; AID 1446;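 active = inhibition above the campaign mean plus 3 SD over all tested compounds, cut at about 24% in these data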;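 also: cytokine-independent growth of Ba/F3 cells driven by EpoR plus mutant JAK2; 0% = DMSO-treated cells and 100% = JAK inhibitor I control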
BaF3 parental 2: counter-screen for JAK2V617F inhibitors: parental Ba/F3 viability inhibitors; shares compounds with Ba/F3 V617F tox; CellTiter-Glo luminescence; cells kept alive by added IL-3; inhibition, % at 5.6 µM; 580 compounds, 31% hits; AID 1520;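 active = cell growth inhibition above the hit limit set in the earlier mutant JAK2 cell screen, cut at about 27% in these data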;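 also: plate controls were DMSO-treated cells for no effect and JAK Inhibitor I control wells for full effect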
JAK2V617F confrm: Ba/F3 EpoR-JAK2V617F viability loss, confirmation; shares compounds with Ba/F3 V617F tox; CellTiter-Glo luminescence; inhibition, % at 5.6 µM; 580 compounds, 66% hits;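 active = mean inhibition above the hit cutoff derived in the earlier primary screen, cut at about 25% in these data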;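 also: 0% = DMSO-treated cells and 100% = JAK inhibitor I control wells; higher means lower luminescence from reduced cell ATP and viability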
* = called active by the depositor; · = not tested or not shown. Hits are enriched below; roughly 2.2% of the tested compounds scored in any of these assays.

SMILES	aSyn 5UTR inh	APP 5UTR inh	BaF3 tox	KLF5 inhibitor	IEC-6 cytotox	Ba/F3 V617F tox	BaF3 parental 2	JAK2V617F confrm
Cc1cc2cc(C)c(NCCNC(=O)c3cccs3)nc2cc1C	-23	20	4	-14	-1	4	·	·
O=C1C=CC(=O)N1CCNc1ncc(C(F)(F)F)cc1Cl	10	74*	-1	-3	17	48*	-1	82*
C/C(=C\C(=O)O)CC(=O)O	-4	-14	4	-7	5	53*	-6	-7
CCn1c(SCC(=O)Nc2ccccc2-c2ccccc2)nnc1-c1ccoc1C	2	1	1	-13	-2	52*	-2	5
Cc1ccc(NC(=O)c2cc(N3C(=O)CCC3=O)ccc2N2CCOCC2)cc1	-26	-18	-4	-14	6	-3	·	·
Cc1ccccc1Oc1cc(-n2ncc(Cl)c(Cl)c2=O)ncn1	·	95*	9	-20	-5	34*	100*	100*
C=CCn1c(SCC(=O)c2ccc(O)c(O)c2)nnc1-c1ccccc1OC	9	2	11	15	3	34*	0	14
COc1cc2c(cc1OC)[C@H](C)N(C(=O)NCc1ccccc1)CC2	22	·	·	10	5	·	·	·
O=[N+]([O-])c1ccccc1N/N=C/c1cccc(O)c1O	-104	·	-1	-94	-10	62*	51*	96*
COc1ccccc1/C=N\NC(=O)c1ccc(COc2ccc(C)c(C)c2)o1	-12	·	·	·	·	·	·	·
O=C1CN(C(=O)COc2cccc(F)c2)c2ccccc2N1	5	-13	-1	-8	-6	-6	·	·
CCn1c2ccccc2c2cc(NC(=O)COc3ccccc3OC)ccc21	24	36	10	-13	13	4	·	·
CCOC(=O)c1ccc(NC(=O)NCCc2ccccc2OC)cc1	8	-27	0	-1	-2	64*	-6	-10
CC(C)CC(=O)NC1(C(F)(F)F)C(=O)N(CC(C)C)C2=C1C(=O)CC(C)(C)C2 (stereo not given)	37	6	0	3	6	4	·	·
CN(C)CCCNC(=O)/C(=C\c1ccc(-c2ccc(Br)cc2)o1)NC(=O)c1ccccc1	4	16	7	4	21	4	·	·
Fc1ccc(-c2csc(-c3cccnc3)n2)cc1F	-51	·	·	-41	4	·	·	·
COc1ccc(N2CCN(S(=O)(=O)c3cc4c(cc3C)NC(=O)CO4)CC2)cc1	7	·	·	3	-1	·	·	·
COc1c(Cl)cc(C(=O)NN)cc1Cl	99*	92*	21	15	52*	42*	-6	-2
COc1ccc(-c2cc(C(=O)N/N=C/c3ccc(OC)c(COCC(F)(F)C(F)F)c3)c3ccccc3n2)c(OC)c1	32	4	4	-19	4	49*	-2	6
CSCC[C@H](NC(=O)OC(C)(C)C)C(=O)NCC1CCC(C(=O)N[C@@H](Cc2ccccc2)C(=O)O)CC1 (stereo not given in full)	4	·	·	-14	-2	·	·	·
COc1cccc(Cn2c(NCc3ccccn3)nc3c2c(=O)n(C)c(=O)n3C)c1	·	-20	1	-12	2	1	·	·
Cc1ccc(-c2nc(C=Nc3ccc(O)cc3)c(O)o2)cc1	-95	66*	19	-11	5	38*	28*	83*
CCOC(=O)c1cnc2ccc(OCC)cc2c1NCc1ccccc1	-10	8	-5	-37	12	24*	5	31*
Cc1ccc(S(=O)(=O)NC(c2ccccc2)C(C)C(=O)n2nc(C)cc2C)cc1 (stereo not given)	0	-5	14	6	5	64*	14	14
CN1/C(=C\C(=O)Nc2ccc(Br)cc2)C(C)(C)c2ccccc21	14	-1	3	-12	-11	-1	·	·
SMILES	aSyn 5UTR inh	APP 5UTR inh	BaF3 tox	KLF5 inhibitor	IEC-6 cytotox	Ba/F3 V617F tox	BaF3 parental 2	JAK2V617F confrm
COc1ccc(N2CC(C(=O)OCC(=O)Nc3cccc(C)c3)CC2=O)cc1 (stereo not given)	-2	·	·	-20	-2	·	·	·
O=S1(=O)C=C(Sc2nc3cc(Cl)ccc3o2)c2ccccc21	55	40	7	-10	-4	44*	107*	99*
CCCCn1c(N)c(N(CC(C)C)C(=O)c2ccc(OCC3CCCO3)cc2)c(=O)[nH]c1=O (stereo not given)	9	·	·	·	·	·	·	·
O=C(Oc1cccc2c(O)cccc12)c1ccccc1	3	-11	12	12	-10	24*	12	67*
Cn1c(=O)n(C)c2cc(S(=O)(=O)N3CCOCC3)ccc21	22	-11	3	-1	2	2	·	·
CCN(CC)CCCNC(=O)c1cc(-c2ccc(Cl)cc2)on1	-8	-12	1	-4	-1	24*	0	-1
Cc1ccc(/C=[N+](\[O-])c2ccc(N(C)C)cc2)c2nsnc12	2	61*	5	-51	5	47*	-1	-3
O=c1oc2ccccc2c2c1ncn2CCN1CCOCC1	-4	-9	12	-6	6	61*	1	11
Cc1csc(=Nc2cccnc2)n1CC1CCCCC1	11	16	16	-14	-7	10	·	·
O=C1CC(c2ccccc2Br)c2cc3c(cc2N1)CCC3 (stereo not given)	12	-11	5	-29	-1	0	·	·
O=C(c1ccc2c(c1)C(=O)N(CCCO)C2=O)c1ccc2c(c1)C(=O)N(CCCO)C2=O	·	1	4	26	2	1	·	·
COCCC(=O)N1CCC(n2nccc2NC(=O)c2ccccc2C)CC1	-17	·	·	-12	-4	·	·	·
COC1(OC)C(/C=C/c2ccc(Cl)cc2)C(C#N)(C#N)C1(OC)OC (stereo not given)	-51	10	13	21	20	81*	2	73*
Nc1nn(-c2ccccc2)c(N)c1N=Nc1ccccc1F	-98	-181	24	-118	24*	36*	36*	69*
COCCOC(=O)C1=C(C)N(c2ccccc2)C(=O)NC1c1cccc([N+](=O)[O-])c1 (stereo not given)	15	-9	12	-16	-2	34*	-3	9
CCC1=Nc2cc(C(=O)NCCCOC(C)C)ccc2Sc2ccccc21	-10	15	5	-3	1	-2	·	·
COC(=O)c1cccc(N/C=C(\[N+](=O)[O-])S(=O)(=O)c2ccccc2)c1	-62	·	·	-15	-1	·	·	·
COC(=O)c1cn(NC(=O)c2cc([N+](=O)[O-])ccc2F)c(=O)c2ccccc12	3	23	24	32	6	36*	41*	97*
Cc1c(C#N)c(NC(=O)CCl)n(Cc2ccccc2)c1C	7	10	2	-8	3	31*	48*	98*
COc1ccc(NC(=O)n2ncc3c(C)cccc32)cc1OC	-165	·	·	-117	0	·	·	·
Cc1cc(C)c2c(c1)/C(=N/NS(=O)(=O)c1ccccc1)CCC2	18	18	0	-21	6	-3	·	·
